Values joined by “and” are separate entries in the source; they are usually repeats but may differ in a detail not shown here. Identical values can stand only once. The panel holds about 83,000 compounds, 20% with a hit somewhere; the sample as a whole holds those more often.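 For each line, cells grew in 96-well plates with the test compound present at a single concentration for 48 hours.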 Some compounds were tested as several samples or in several runs, with calls that do not always agree. Active and inactive are the calls of the source.
Legend:
Assay in all cases: NCI-60 one-dose screen, 48 h (100 = growth as untreated, 0 = no growth, -100 = all killed)
Conditions in all cases: 10 µM
NCI-H23 lung = system: NCI-H23 lung
NCI-H226 lung = system: NCI-H226 lung
NCI-H322M lung = system: NCI-H322M lung
HOP-62 NSCLC = system: HOP-62 NSCLC
Procedure: (§1) Growth inhibition of the HOP-62 human Non-Small Cell Lung tumor cell line is measured as a screen for anti-cancer activity. Cells are grown in 96 well plates and exposed to the test compound for 48 hours. Compounds are tested at a single concentration, which is 10^-5 M for most compounds. The reported endpoint is percent growth (GI% or GIPRCNT), where numbers from 0 - 100% represent growth inhibition, and numbers from -100% - 0 represent cell death. For example, a value of 40 represents 60% growth inhibition. A value of 0 means no net growth occurred over the course of the experiment. A value of -40 indicates 40% of cells at the beginning of the experiment died by the end of the experiment. A value of -100 means all cells are dead at the end of the experiment.
(§2) NCI-60 Human Tumor Cell Lines Screen was performed using the standard one-dose NCI protocol, which is described in more detail at https://dtp.cancer.gov/discovery_development/nci-60/default.htm.
(§3) Compounds with GIPRCNT values below 10 were considered active. Activity score was based on GIPRCNT using the following formula: […]
(§4) Score is 0 for GIPRCNT values of 100 or above, 50 for GIPRCNT values of 0, and 100 for GIPRCNT values of -100.

NCI-H460 lung = system: NCI-H460 lung
HOP-92 NSCLC = system: HOP-92 NSCLC
NCI-H522 lung = system: NCI-H522 lung
A549/ATCC NSCLC = system: A549/ATCC NSCLC
786-0 renal = system: 786-0 renal
Procedure: as §1, with “Cells” for “Growth inhibition of the HOP-62 human Non-Small Cell Lung tumor cell line is measured as a screen for anti-cancer activity. Cells”
as §2, §3, §4

COLO 205 colon = system: COLO 205 colon
Procedure: as §1, with “Cells” for “Growth inhibition of the HOP-62 human Non-Small Cell Lung tumor cell line is measured as a screen for anti-cancer activity. Cells”
as §2, §3, §4

Compound | growth (NCI-H23 lung) | growth (NCI-H226 lung) | growth (NCI-H322M lung) | growth (HOP-62 NSCLC) | growth (NCI-H460 lung) | growth (HOP-92 NSCLC) | growth (NCI-H522 lung) | growth (A549/ATCC NSCLC) | growth (786-0 renal) | growth (COLO 205 colon)
C#CCN(Cc1ccc2nc(N)[nH]c(=O)c2c1)c1ccc(C(=O)NC(CCC(=O)O)C(=O)O)cc1 (centres undefined) | 99.2% (inactive) | 80.8% (inactive) | 90.3% (inactive) | 82.3% (inactive) | 80.1% (inactive) | 86.9% (inactive) | 80.2% (inactive) | 95% (inactive) | 12% (inactive) | 67.4% (inactive)
C=C1C(=O)OC2CC1C(OC(C)=O)C/C(C)=C/CC/C(C)=C\CCC2(C)O (centres undefined) | 11.1% (inactive) | 15.9% (inactive) | 67.3% (inactive) | 106% (inactive) | 21.7% (inactive) | -28.6% (active) | -83.9% (active) | 64.1% (inactive) | 38.9% (inactive) | 0.7% (active)
CN(C)CCOC1(Cc2ccc(Cl)cc2Cl)CCC(C(C)(C)C)CC1 (centres undefined) | 33.4% (inactive) and 36.7% (inactive) | 53% (inactive) and 33.9% (inactive) | 70% (inactive) and 76.3% (inactive) | 39.8% (inactive) and 42.1% (inactive) | -65.8% (active) and -61.2% (active) | 47.9% (inactive) and 43% (inactive) | 9.54% (active) and 48.6% (inactive) | 38.9% (inactive) and 21.1% (inactive) | 51.2% (inactive) and 24.3% (inactive) | -89.2% (active) and -87.9% (active)
CC1=CC(=C(c2ccc(N)cc2)c2ccc(N)cc2)C=CC1=N | 29.7% (inactive) and 44.7% (inactive) | 17% (inactive) and 51.4% (inactive) | 26.3% (inactive) and 38.5% (inactive) | 31.4% (inactive) and 20.6% (inactive) | 6.34% (active) | 2.19% (active) and 63% (inactive) | -8.93% (active) and 60.9% (inactive) | 14.1% (inactive) and 16.9% (inactive) | 23.5% (inactive) and 42.8% (inactive) | -8.22% (active) and -56.6% (active)
Cc1cc(N(CCOS(C)(=O)=O)CCOS(C)(=O)=O)ccc1C=Nc1ccc(-c2nc(Cc3ccccc3)sc2C)cc1 | 31% (inactive) | 61.6% (inactive) | -18.9% (active) | 36% (inactive) | -38.3% (active) | – | -91.3% (active) | 34.8% (inactive) | 13.8% (inactive) | -71.3% (active)
Cc1ccc(Sc2ccccc2N)cc1 | 72.3% (inactive) | 106% (inactive) | 105% (inactive) | 100% (inactive) | 41.3% (inactive) | 101% (inactive) | 71.4% (inactive) | 96% (inactive) | 108% (inactive) | 96.8% (inactive)
O=[N+]([O-])c1cc[n+]([O-])cc1 | 100% (inactive) | 105% (inactive) | 133% (inactive) | 131% (inactive) | 103% (inactive) | 116% (inactive) | 83.1% (inactive) | 101% (inactive) | 106% (inactive) | 117% (inactive)
COc1ccc(C(=O)C(CN(C)C)CN(C)C)cc1 | 96.1% (inactive) | 113% (inactive) | 98% (inactive) | 97.9% (inactive) | 102% (inactive) | 44% (inactive) | -54.1% (active) | 118% (inactive) | 87.8% (inactive) | -75.3% (active)

From PubChem BioAssay (NCI)
